This note sets out measurements from PubChem BioAssay (Tox21).

Structures are written as SMILES. Several values for one entry are separate records, joined by “and”; a condition that tells them apart may be missing. Equal values may be shown once. Inconclusive results are not listed. A structure can be active in one record and inactive in another. Activity calls are given as the source filed them. Unless noted, calls follow the shape of the full dose curve.

Assay [1] can be described thus: Nuclear factor erythroid 2-related factor 2/antioxidant responsive element (Nrf2/ARE) small molecule agonists: qHTS cell viability counter screen in human keratinocytes (AID 1919968; active = well fitted curve in the direction sought with a large enough effect in the repeat runs; an effect the other way counts as inactive or inconclusive; also: nearly all actives have a fitted effect of over 55% in size). In outline: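 Fluorescence read-out from CellTiter-Fluor after 1 h at 37 C. Wells held HaCaT-derived ARE-luciferase reporter cells (1,500/well) treated 23 h with DMSO-dissolved compounds. Run in the same wells as the luciferase agonist read.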

Assay [2] can be described thus: Nuclear factor erythroid 2-related factor 2/antioxidant responsive element (Nrf2/ARE) small molecule agonists: luciferase reporter gene qHTS assay in human keratinocytes (AID 1919969). Also: nearly all actives have a fitted effect of over 35% in size.
Assay [3] addresses Gonadotropin-releasing hormone receptor (Homo sapiens) (UniProt P30968). Kind of assay: Human gonadotropin-releasing hormone receptor (GnRHR) small molecule agonists, calcium flux assay in GnRHR-HEK293 cells (AID 1920063). Also: nearly all actives have a fitted effect of over 35% in size. In outline: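 Calcium-dye fluorescence, Ex/Em=480/540, recorded every 1 sec over 3 min after compound addition to GnRHR-HEK293 cells. Cells had been seeded 18 hours earlier and dye-loaded for 1 hour at 37 C. Fifteen concentrations, triplicates.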

In assay [4] the target is KiSS-1 receptor (Homo sapiens) (UniProt Q969F8). Kind of assay: Human kisspeptin (KISS1R) small molecule agonists, calcium flux assay in KISS1R-HEK293 cells (AID 1920064; active = well fitted curve in the direction sought with a large enough effect in the repeat runs; an effect the other way counts as inactive or inconclusive). In outline: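 Calcium flux read-out: kinetic fluorescence at Ex/Em=480/540, 1 s intervals over 3 min, after pin-tool compound addition to dye-loaded KISS1R-HEK293 cells. Fifteen concentrations, triplicates.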

Assay [5] is described as follows: G protein-coupled receptor (GPCR) small molecule agonists, calcium flux assay: HEK293 wild type cell line counter screen (AID 1920065). In outline:
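Agonist mode; 18 h seeding at 37 C, 1 h dye load at 37 C; compounds pinned from DMSO, ATP as positive control; kinetic fluorescence 480/540 nm, 3 min, 1 s reads; 15 concentrations, triplicate.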

Assay [6] can be described thus: p53 small molecule agonists, cell-based qHTS assay with human liver microsomes (AID 1963577). The gist of the method: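 Fluorescence of the beta-lactamase reporter in p53RE-bla cells, detected with LiveBLAzer substrate (2 h, room temperature, dark), served as the read-out after 16 h compound exposure at 37 C with human liver microsomes and NADPH, each 0.5 mg/mL final.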

The nature of assay [7]: p53 small molecule agonists, cell-based qHTS assay with rat liver microsomes (AID 1963578). The gist of the method: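 Cells carrying a p53 response element–beta-lactamase reporter were plated and rested 5 h, then dosed with compound in DMSO plus rat liver microsomes and NADPH, each at 0.5 mg/mL final. After 16 h at 37 C, LiveBLAzer substrate was added for 2 h.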
A short description of assay [8]: p53 small molecule agonists, cell-based qHTS assay with human liver microsomes: qHTS cell viability counter screen (AID 1963579). Also: nearly all actives have a fitted effect of over 45% in size. In outline: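 Cytotoxicity counter screen: p53RE-bla, 4,000 cells/well; 5 h settle, 37 C/5% CO2; cpd + HLM 0.5 mg/mL + NADPH 0.5 mg/mL (final); 16 h, 37 C; CellTiter-Glo, 30 min RT, luminescence.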
The nature of assay [9]: p53 small molecule agonists, cell-based qHTS assay with rat liver microsomes: qHTS cell viability counter screen (AID 1963580). Also: nearly all actives have a fitted effect of over 45% in size. In outline:
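Cytotoxicity counter screen: intracellular ATP measured by CellTiter-Glo luminescence in the same wells as the beta-lactamase reporter read, on HCT-116 p53RE-bla cells exposed 16 h at 37 C to compounds with rat liver microsomes and NADPH, each 0.5 mg/mL final.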

Assay [10] is described as follows: p53 small molecule agonists, cell-based qHTS assay: qHTS cell viability counter screen (AID 1963581). Also: nearly all actives have a fitted effect of over 45% in size. The gist of the method: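 Cytotoxicity read-out: ATP-based luminescence (CellTiter-Glo, 30 min RT) measured in the same wells as the p53 reporter assay, HCT-116 p53RE-bla cells, 16 h compound exposure at 37 C.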
The nature of assay [11]: p53 small molecule agonists, cell-based qHTS assay (AID 1963582; active = well fitted activation curve with a large enough effect in the signal ratio in the repeat runs, not every such curve was filed as active; the % refers to the signal ratio). The gist of the method: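 Fluorescence intensity read-out of a beta-lactamase reporter under a p53 response element. Cells were exposed to DMSO-dissolved compounds for 16 h at 37 C, then developed with FRET substrate for 2 h at RT.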
The target in assay [12] is 5-hydroxytryptamine receptor 2A (Homo sapiens) (UniProt P28223). Description: 5-hydroxytryptamine receptor 2A (HTR2A) small molecule antagonists, cell-based qHTS assay (AID 1963586). Also: nearly all actives have a fitted effect of over 45% in size. Also: potency is read from the fitted curve at half-maximal effect. In outline:
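CHO cells stably expressing human HTR2A were plated for 18 h at 37 C, then loaded with calcium dye for 1 h. Compounds were preincubated 5 min at room temperature before DOI (4 nM solution) was added. Kinetic fluorescence was read for 3 min.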

Assay [13] shares this target. Kind of assay: 5-hydroxytryptamine receptor 2A (HTR2A) small molecule agonists, cell-based qHTS assay (AID 1963587). Also: nearly all actives have a fitted effect of over 30% in size. The gist of the method:
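CHO cells stably expressing human HTR2A, plated 18 h, loaded with calcium dye 1 h at 37 C. Agonist mode: compounds added and intracellular calcium fluorescence recorded kinetically for 2 min at 1 sec intervals.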

In assay [14] the target is Muscarinic acetylcholine receptor M1 (Homo sapiens) (UniProt P11229). Kind of assay: Cholinergic receptor muscarinic 1 (CHRM1) small molecule antagonists, cell-based qHTS assay (AID 1963588). Also: nearly all actives have a fitted effect of over 40% in size. Also: potency is read from the fitted curve at half-maximal effect. The gist of the method:
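Compounds were tested at 15 concentrations in three independent runs. Dye-loaded CHRM1-CHO cells were exposed 5 min at room temperature before stimulation by acetylcholine added at 50nM. Intracellular calcium was read kinetically on FDSS for 3 min.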

The target is the same in assay [15]. Description: Cholinergic receptor muscarinic 1 (CHRM1) small molecule agonists, cell-based qHTS assay (AID 1963589). Also: nearly all actives have a fitted effect of over 35% in size. In outline: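 Calcium flux read-out: kinetic fluorescence at 1 sec intervals after pin-tool compound addition to dye-loaded CHRM1-CHO cells (human M1). Agonist mode; 15 concentrations tested in triplicate independent runs.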
A short description of assay [16]: cAMP Responsive Elements (CRE) small molecule agonists, cell-based qHTS assay (AID 1963590). The gist of the method: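 Beta-lactamase reporter readout: LiveBLAzer B/G FRET substrate, 2 h at room temperature, added after 3 h compound treatment of CRE-bla HEK 293T cells at 37 C/5% CO2.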
Assay [17] in a line: cAMP Responsive Elements (CRE) small molecule antagonists, cell-based qHTS assay (AID 1963591; active = well fitted inhibition curve with a large enough effect in the signal ratio in the repeat runs, not every such curve was filed as active; the % refers to the signal ratio). The gist of the method: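 HEK293T CRE-bla; 18 h preincubation; compound pin-transfer; NKH477 0.25 uM final, 3 h, 37 C; LiveBLAzer FRET substrate 2 h RT.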
Assay [18] deals with Beta-2 adrenergic receptor (Homo sapiens) (UniProt P07550). Kind of assay: Adrenergic beta2 receptor (ADRB2) small molecule antagonists, cell-based qHTS assay (AID 1963592). Also: series mostly up to about 92 µM; nearly all actives have a fitted effect of over 50% in size. In outline: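 Assay format: CHO-ADRB2 cells, 18-20hr seeding at 37C/5% CO2, then compound plus 1nM isoproterenol agonist mix for 0.5hr RT. Homogeneous time-resolved fluorescence cAMP detection after 1hr, expressed as 665/615 nm ratio.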

For assay [19], the target named is D(2) dopamine receptor (Homo sapiens) (UniProt P14416). Description: Dopamine D2 receptor (DRD2) small molecule agonists, cell-based qHTS assay (AID 1963594). Also: nearly all actives have a fitted effect of over 35% in size. The gist of the method: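 HEK293 cells stably expressing human DRD2, pre-treated with PDE inhibitor Ro20-1724 (0.1 mM final) and compound 10 min at room temperature, then stimulated with NKH477 (200nM […]) for 30 min. cAMP read by HTRF (665/620 nm).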

Assay [20] shares this target. Kind of assay: Dopamine D2 receptor (DRD2) small molecule antagonists, cell-based qHTS assay (AID 1963595; active = well fitted inhibition curve with a large enough effect in the signal ratio in the repeat runs, with a control signal flat; the % refers to the signal ratio; also: potency is read from the fitted curve at half-maximal effect). The gist of the method: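 HEK293 cells stably expressing DRD2 were preincubated with 0.1 mM Ro20-1724, then with compound for 10 min at room temperature. Cells were stimulated with 200 nM NKH477 plus 12 nM quinpirole for 30 min, and cAMP was read by HTRF.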

Muscarinic acetylcholine receptor M1 (Homo sapiens), sequence (P11229 whole entry, looked up): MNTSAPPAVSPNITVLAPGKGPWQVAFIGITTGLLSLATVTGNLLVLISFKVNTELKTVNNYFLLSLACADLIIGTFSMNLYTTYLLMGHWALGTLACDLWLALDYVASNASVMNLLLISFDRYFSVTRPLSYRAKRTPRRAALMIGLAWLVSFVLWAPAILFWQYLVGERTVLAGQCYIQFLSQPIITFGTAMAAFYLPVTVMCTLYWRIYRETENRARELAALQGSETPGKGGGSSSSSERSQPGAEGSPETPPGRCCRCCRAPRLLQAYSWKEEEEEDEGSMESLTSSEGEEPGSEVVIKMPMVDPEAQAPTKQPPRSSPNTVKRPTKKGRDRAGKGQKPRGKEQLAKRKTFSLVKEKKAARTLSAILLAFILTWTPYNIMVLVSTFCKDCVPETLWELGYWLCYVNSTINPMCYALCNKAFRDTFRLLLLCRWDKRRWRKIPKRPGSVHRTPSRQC
Beta-2 adrenergic receptor (Homo sapiens), sequence (P07550 whole entry, looked up): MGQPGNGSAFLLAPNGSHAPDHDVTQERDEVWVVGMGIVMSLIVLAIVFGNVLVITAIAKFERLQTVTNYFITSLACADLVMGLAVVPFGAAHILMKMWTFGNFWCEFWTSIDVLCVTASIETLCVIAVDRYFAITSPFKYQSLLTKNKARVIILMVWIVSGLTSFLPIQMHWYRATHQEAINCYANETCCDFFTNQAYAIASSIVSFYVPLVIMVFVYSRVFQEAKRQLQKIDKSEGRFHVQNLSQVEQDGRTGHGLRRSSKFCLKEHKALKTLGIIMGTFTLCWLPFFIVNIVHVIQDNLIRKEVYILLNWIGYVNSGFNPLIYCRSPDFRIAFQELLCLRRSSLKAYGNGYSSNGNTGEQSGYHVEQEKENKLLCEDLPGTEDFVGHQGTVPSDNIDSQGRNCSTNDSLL
KiSS-1 receptor (Homo sapiens), sequence (Q969F8 whole entry, looked up): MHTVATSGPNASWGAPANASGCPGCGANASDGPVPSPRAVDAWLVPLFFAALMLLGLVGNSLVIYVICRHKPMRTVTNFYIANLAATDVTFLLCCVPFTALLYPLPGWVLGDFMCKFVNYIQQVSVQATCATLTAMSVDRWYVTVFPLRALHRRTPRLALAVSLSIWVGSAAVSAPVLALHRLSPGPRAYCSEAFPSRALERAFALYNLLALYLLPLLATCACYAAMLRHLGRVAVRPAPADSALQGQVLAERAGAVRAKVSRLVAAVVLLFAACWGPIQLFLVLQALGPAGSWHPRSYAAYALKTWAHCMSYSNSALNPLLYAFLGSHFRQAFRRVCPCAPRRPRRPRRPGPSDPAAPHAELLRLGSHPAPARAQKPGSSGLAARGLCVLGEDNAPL
5-hydroxytryptamine receptor 2A (Homo sapiens), sequence (P28223 whole entry, looked up): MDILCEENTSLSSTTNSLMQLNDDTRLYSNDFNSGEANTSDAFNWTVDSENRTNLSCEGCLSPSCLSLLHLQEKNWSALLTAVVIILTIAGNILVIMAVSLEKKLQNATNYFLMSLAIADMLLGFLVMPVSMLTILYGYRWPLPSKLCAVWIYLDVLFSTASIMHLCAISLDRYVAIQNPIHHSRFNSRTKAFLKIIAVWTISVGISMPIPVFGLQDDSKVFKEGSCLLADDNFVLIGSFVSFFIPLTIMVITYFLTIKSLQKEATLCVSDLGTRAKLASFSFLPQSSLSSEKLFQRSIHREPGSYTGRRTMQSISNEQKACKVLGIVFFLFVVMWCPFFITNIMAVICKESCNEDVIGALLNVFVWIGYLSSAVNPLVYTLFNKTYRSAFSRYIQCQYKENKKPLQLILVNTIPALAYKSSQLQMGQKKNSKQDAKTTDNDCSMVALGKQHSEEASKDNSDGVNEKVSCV
Gonadotropin-releasing hormone receptor (Homo sapiens), sequence (P30968 whole entry, looked up): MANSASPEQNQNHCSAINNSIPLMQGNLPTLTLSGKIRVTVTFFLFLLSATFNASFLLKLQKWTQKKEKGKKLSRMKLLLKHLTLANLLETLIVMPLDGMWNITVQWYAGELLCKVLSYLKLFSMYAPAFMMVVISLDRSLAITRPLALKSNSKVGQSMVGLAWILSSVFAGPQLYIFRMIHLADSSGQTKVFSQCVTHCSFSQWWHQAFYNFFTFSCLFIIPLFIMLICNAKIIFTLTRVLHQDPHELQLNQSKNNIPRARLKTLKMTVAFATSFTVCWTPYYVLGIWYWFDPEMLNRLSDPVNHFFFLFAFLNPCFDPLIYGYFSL
D(2) dopamine receptor (Homo sapiens), sequence (P14416 whole entry, looked up): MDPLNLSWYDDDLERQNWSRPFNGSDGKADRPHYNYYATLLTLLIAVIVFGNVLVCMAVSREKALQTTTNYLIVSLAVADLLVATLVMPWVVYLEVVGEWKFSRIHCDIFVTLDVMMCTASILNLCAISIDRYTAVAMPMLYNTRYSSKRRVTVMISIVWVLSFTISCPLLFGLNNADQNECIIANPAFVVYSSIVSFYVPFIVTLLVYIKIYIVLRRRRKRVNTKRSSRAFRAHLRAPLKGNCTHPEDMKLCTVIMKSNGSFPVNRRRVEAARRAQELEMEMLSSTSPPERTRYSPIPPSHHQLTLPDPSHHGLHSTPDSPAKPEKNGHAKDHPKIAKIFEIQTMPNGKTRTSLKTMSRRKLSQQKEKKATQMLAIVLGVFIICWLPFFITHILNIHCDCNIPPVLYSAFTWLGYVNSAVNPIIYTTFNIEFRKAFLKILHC

As for `CC1(C)[C@H](C(=O)OCc2cccc(Oc3ccccc3)c2)[C@@H]1C=C(Cl)Cl`, the Potency entry in assay [1], in assay [2], in assay [3], in [4], in assay [5] and in [6] was “inactive” throughout. Also, the Potency entry in [7], in assay [8], in assay [9], in assay [10], in [11] and in assay [12] was “inactive” in each case. Further, the Potency entry in assay [13], in assay [14], in assay [15], in [16], in [17] and in [18] was “inactive” in each case. Also, the Potency entry in assay [19] and in assay [20] was “inactive” throughout.

As for `c1ccc2cnccc2c1`, the Potency entry in assay [1], in assay [2], in assay [3], in assay [4], in assay [5] and in assay [6] was “inactive” throughout. Besides, the Potency entry in assay [7], in assay [8], in [9], in assay [10], in assay [11] and in assay [12] was “inactive” in each case. The Potency entry in assay [13], in assay [14], in assay [15], in [16], in assay [17] and in [18] was “inactive” throughout. The Potency entry in assay [19] and in assay [20] was “inactive” in each case.

Regarding `C=CCOCC(CC)(CO)COCC=C`, the Potency entry in assay [1], in assay [2], in assay [3], in assay [4], in assay [5] and in [6] was “inactive” in each case. Further, the Potency result in [7], in [8], in [9], in assay [10], in assay [11] and in [12] was “inactive” in each case. Moreover, the Potency entry in assay [13], in assay [14], in assay [15], in assay [16], in [17] and in assay [18] was “inactive” throughout. Besides, the Potency entry in assay [19] and in assay [20] was “inactive” in each case.

Regarding `CC1OC1C1CCC2(C)OC2C1` (stereo not given), the Potency result in [1], in assay [2], in assay [3], in assay [4], in [5] and in assay [6] was “inactive” each time. The Potency result in [7], in assay [8], in assay [9], in assay [10], in assay [11] and in assay [12] was “inactive” each time. Further, the Potency result in assay [13], in [14], in assay [15], in [16], in assay [17] and in assay [18] was “inactive” each time. Also, the Potency entry in assay [19] and in assay [20] was “inactive” throughout.

For `O=C(CCCN1CCC(O)(c2cccc(C(F)(F)F)c2)CC1)c1ccc(F)cc1`, the Potency result in [1], in assay [2], in [3], in [4], in [5] and in assay [6] was “inactive” each time. For the same compound, the Potency result in assay [7], in [8], in assay [9], in assay [10], in assay [11] and in [13] was “inactive” in each case. Moreover, the Potency result in assay [14], in [15], in assay [16], in assay [17], in [18] and in assay [19] was “inactive” each time. Also, the Potency is 365 nM (active) in assay [12] and 4.2 nM (active) in assay [20].

Turning to `CC(C)(O)C(=O)O`, the Potency entry in [1], in [2], in [3], in assay [4], in assay [5] and in [6] was “inactive” throughout. Also, the Potency entry in [7], in assay [8], in assay [9], in [10], in [11] and in assay [12] was “inactive” throughout. Also, the Potency result in assay [13], in assay [14], in assay [15], in assay [16], in assay [17] and in assay [18] was “inactive” in each case. In addition, the Potency entry in [19] and in [20] was “inactive” throughout.

For `CCCCCC=O`, the Potency result in [1], in assay [2], in [3], in [4], in [5] and in [6] was “inactive” in each case. In addition, the Potency result in assay [7], in assay [8], in assay [9], in assay [10], in assay [11] and in assay [12] was “inactive” each time. The Potency entry in assay [13], in [15], in assay [16], in assay [17], in assay [18] and in [19] was “inactive” throughout. Moreover, the Potency result in assay [20] was “inactive”. In addition, in assay [14], the Potency result is “inactive and 11.9 nM (active)”.
